Consider 6 compounds from PubChem BioAssay (NCI).

Some test systems named below: NCI-H23 lung; NCI-H226 lung; NCI-H322M lung; HOP-62 NSCLC; NCI-H460 lung; HOP-92 NSCLC; NCI-H522 lung; A549/ATCC NSCLC; 786-0 renal; COLO 205 colon; DU-145 prostate; K-562 leukemia; MALME-3M melanoma; MDA-MB-231 breast; RXF 393 renal; SF-268 CNS; SF-295 CNS; SF-539 CNS; UACC-257 melanoma; M14 melanoma.
Holding throughout (test): NCI-60 one-dose screen, 48 h (100 = growth as untreated, 0 = no growth, -100 = all killed)
Settings in all cases: 10 µM unless noted

SMILES strings stand for the structures. This is part of a sample that, as a whole, favours compounds with a hit. Of some 83,000 tested, about 20% had one in any assay.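 Single-concentration screen, 48 h exposure, 96-well plates. Endpoint: percent growth. Below 10 = active.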 Values without a mark were called inactive. The source made the active and inactive calls.

With `CC(NNC(C)c1ccccc1)c1ccccc1` (stereo not given), the growth with NCI-H23 lung is 103%; in the test with NCI-H226 lung it was 98.8%; in the test on NCI-H322M lung, 122%; in the test on HOP-62 NSCLC, 105%; with NCI-H460 lung, 106%; in the test on HOP-92 NSCLC, 96.4%. For the same compound, the growth was 93.9% in the test on NCI-H522 lung; 104% with A549/ATCC NSCLC; 109% with 786-0 renal; 105% with COLO 205 colon; 110% in the test with DU-145 prostate; 114% with K-562 leukemia. In addition, the growth was 123% in the test on MALME-3M melanoma; 113% with MDA-MB-231 breast; 116% with RXF 393 renal; 109% with SF-268 CNS; 111% with SF-295 CNS; 101% in the test with SF-539 CNS. Also, the growth in the test with UACC-257 melanoma is 109%; in the test with M14 melanoma, 101%.
Regarding `c1ccc(Nc2nc(Nc3ccccc3)nc(Nc3ccccc3)n2)cc1`, the growth in the test with NCI-H23 lung was 86.5%; in the test with NCI-H226 lung, 89%; in the test with NCI-H322M lung, 57.3%; with HOP-62 NSCLC, 90.6%; in the test on NCI-H460 lung, 78%; with HOP-92 NSCLC, 60.9%. Further, the growth is 84.5% with NCI-H522 lung; 79.9% in the test on A549/ATCC NSCLC; 100% in the test on 786-0 renal; 76.1% in the test with COLO 205 colon; 93.6% with DU-145 prostate; 92.7% in the test on K-562 leukemia. In addition, the growth with MALME-3M melanoma was 88.7%; with MDA-MB-231 breast, 79.2%; with RXF 393 renal, 84.3%; in the test on SF-268 CNS it was 106%; in the test with SF-295 CNS, 69%; in the test with SF-539 CNS, 90.7%. Besides, the figures for the growth with UACC-257 melanoma and with M14 melanoma were 82.9% and 89%, respectively.
Consider `CCCCCCCCN(CCCCCCCC)CCCCCCNc1cc(OC)cc2cccnc12`, for which the growth in the test with NCI-H23 lung is 55.6%; with NCI-H226 lung it was 100%; in the test on NCI-H322M lung, 88.5%; in the test on HOP-62 NSCLC, 96.7%; in the test with NCI-H460 lung, 92.8%; in the test on HOP-92 NSCLC, 62.6%. Moreover, the growth is 92.1% in the test on NCI-H522 lung; 105% in the test with A549/ATCC NSCLC; 93.7% with 786-0 renal; 33.3% in the test with COLO 205 colon; 27.4% in the test on DU-145 prostate; 80.1% in the test on K-562 leukemia. The growth in the test with MALME-3M melanoma is 61.7%; with MDA-MB-231 breast, 52%; in the test on RXF 393 renal it was 108%; in the test with SF-268 CNS it was 83.4%; in the test with SF-295 CNS, 109%; in the test with SF-539 CNS it was 111%. Moreover, the growth in the test with UACC-257 melanoma is 18.2%; with M14 melanoma, -1.6% (active).
For the compound `O=C(c1ccccc1)c1c(/C=C/c2ccccc2)c2ccccc2[nH]c1=O`, the growth in the test on NCI-H23 lung is 94.2%; with NCI-H226 lung, 89.9%; in the test with NCI-H322M lung it was 82.8%; in the test with HOP-62 NSCLC, 87.1%; in the test on NCI-H460 lung, 114%; in the test with HOP-92 NSCLC, 73%. Further, the growth in the test with NCI-H522 lung is 83.4%; in the test on A549/ATCC NSCLC, 93.5%; in the test on 786-0 renal it was 92.2%; in the test on COLO 205 colon, 110%; with DU-145 prostate it was 115%; in the test with K-562 leukemia it was 82.4%. The growth is 98.3% in the test on MALME-3M melanoma; 101% with MDA-MB-231 breast; 78.9% in the test with RXF 393 renal; 86.2% in the test with SF-268 CNS; 95.6% in the test on SF-295 CNS; 99.2% in the test on SF-539 CNS. Also, the figures for the growth with UACC-257 melanoma and with M14 melanoma were 95.6% and 107%, respectively.
With `C=C[C@@H]1C[C@H](O)Cc2cc(F)ccc2N1`, the growth in the test with NCI-H23 lung is 97.4%; with NCI-H226 lung, 87%; with NCI-H322M lung, 112%; in the test with HOP-62 NSCLC it was 88%; with NCI-H460 lung, 98%; with HOP-92 NSCLC it was 56.2%. For the same compound, the growth is 92.9% in the test on NCI-H522 lung; 98% in the test on A549/ATCC NSCLC; 100% with 786-0 renal; 107% with COLO 205 colon; 102% in the test on DU-145 prostate; 102% with K-562 leukemia. For the same compound, the growth in the test with MALME-3M melanoma was 91.7%; with MDA-MB-231 breast, 96.1%; in the test on RXF 393 renal, 106%; in the test with SF-268 CNS, 94%; in the test on SF-295 CNS, 101%; in the test with SF-539 CNS, 108%. For the same compound, the figures for the growth in the test with UACC-257 melanoma and with M14 melanoma were 96.1% and 97%, respectively.
As for `Cc1ccc(S(=O)(=O)n2cc(C(=O)C(=O)N3CCOCC3)c3ccccc32)cc1`, the growth was 79.4% with NCI-H23 lung; 82.4% in the test with NCI-H226 lung; 99.2% in the test with NCI-H322M lung; 84.7% in the test with HOP-62 NSCLC; 113% with NCI-H460 lung; 26.6% in the test with HOP-92 NSCLC. Besides, the growth in the test with NCI-H522 lung is 75.2%; in the test with A549/ATCC NSCLC, 114%; in the test on 786-0 renal, 92.4%; with COLO 205 colon, 112%; with DU-145 prostate it was 109%; in the test on K-562 leukemia, 86.9%. Moreover, the growth was 91% in the test on MALME-3M melanoma; 80.2% with MDA-MB-231 breast; 110% in the test with RXF 393 renal; 97% in the test on SF-268 CNS; 94.1% with SF-295 CNS; 91.2% in the test with SF-539 CNS. Besides, the growth was 98.4% in the test on UACC-257 melanoma and 91.4% in the test on M14 melanoma.
